Some test systems named below: NCI-H23 lung; NCI-H226 lung; NCI-H322M lung; HOP-62 NSCLC; NCI-H460 lung; NCI-H522 lung; A549/ATCC NSCLC; 786-0 renal; COLO 205 colon; DU-145 prostate; K-562 leukemia; MALME-3M melanoma; MDA-MB-231 breast; SF-268 CNS; SF-295 CNS; SF-539 CNS; UACC-257 melanoma; M14 melanoma; HOP-92 NSCLC; RXF 393 renal.
Test in all cases: NCI-60 one-dose screen, 48 h (100 = growth as untreated, 0 = no growth, -100 = all killed)
Holding throughout (conditions): 10 µM unless noted

Compounds without any hit were thinned out: in the full panel of roughly 83,000, 20% have a hit.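 Activity criterion: percent growth below 10, measured after cells in 96-well plates were exposed to a single compound concentration for 48 hours.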 Values without a mark were called inactive. Activity calls are given as the source filed them.

`Cc1c2c(cc[n+]1Cc1ccccc1)c1ccc(OCC3CCCCC3)cc1n2CC1CCCCC1`: the growth in the experiment on NCI-H23 lung was -76.7% (active); in the experiment with NCI-H226 lung it was -89.1% (active); in the experiment on NCI-H322M lung, -83.2% (active); in the experiment on HOP-62 NSCLC it was -95% (active); in the experiment with NCI-H460 lung, -93.4% (active); with NCI-H522 lung it was -84.5% (active). In addition, the growth was -93.1% (active) in the experiment with A549/ATCC NSCLC; -91.3% (active) in the experiment on 786-0 renal; -95.2% (active) in the experiment with COLO 205 colon; -100% (active) in the experiment on DU-145 prostate; -45.9% (active) in the experiment with K-562 leukemia; -70.3% (active) in the experiment on MALME-3M melanoma. Besides, the growth with MDA-MB-231 breast is -92% (active); in the experiment with SF-268 CNS, -98.7% (active); in the experiment with SF-295 CNS it was -92.8% (active); in the experiment with SF-539 CNS, -85.2% (active); with UACC-257 melanoma it was -92.4% (active); in the experiment with M14 melanoma, -84.6% (active).
In the case of `C#Cc1cccc(NC(=O)Nc2ccc(NC(=O)CCl)cc2)c1`, the growth in the experiment on NCI-H23 lung was -66.6% [8.25 µM] (active); in the experiment with NCI-H226 lung, -27.4% [8.25 µM] (active); in the experiment on NCI-H322M lung, 86.8% [8.25 µM]; in the experiment on HOP-62 NSCLC, -6.94% [8.25 µM] (active); with NCI-H460 lung it was -23.9% [8.25 µM] (active); in the experiment on NCI-H522 lung, -70.8% [8.25 µM] (active). Further, the growth is 45.3% [8.25 µM] with A549/ATCC NSCLC; -71.5% [8.25 µM] (active) in the experiment with 786-0 renal; -58.2% [8.25 µM] (active) in the experiment with COLO 205 colon; 22.3% [8.25 µM] with DU-145 prostate; 3.37% [8.25 µM] (active) in the experiment on K-562 leukemia; -80.5% [8.25 µM] (active) with MALME-3M melanoma. In addition, the growth is -72.6% [8.25 µM] (active) with MDA-MB-231 breast; -82.9% [8.25 µM] (active) in the experiment on SF-268 CNS; 79.5% [8.25 µM] with SF-295 CNS; -99.6% [8.25 µM] (active) with SF-539 CNS; 35.1% [8.25 µM] in the experiment on UACC-257 melanoma; 4.51% [8.25 µM] (active) in the experiment on M14 melanoma.
As for `Fc1ccc(-n2cc(COc3ncnc4sc5c(c34)CCCC5)nn2)cc1Cl`, the growth is 96.8% in the experiment with NCI-H23 lung; 94.4% in the experiment on NCI-H226 lung; 100% in the experiment on NCI-H322M lung; 102% in the experiment on NCI-H460 lung; 109% in the experiment on HOP-92 NSCLC; 84% in the experiment with NCI-H522 lung. Also, the growth in the experiment with A549/ATCC NSCLC was 98.4%; in the experiment on 786-0 renal it was 98.1%; in the experiment with COLO 205 colon, 109%; with DU-145 prostate, 105%; in the experiment with K-562 leukemia, 95.5%; with MALME-3M melanoma it was 92.1%. Besides, the growth in the experiment on MDA-MB-231 breast was 95.8%; in the experiment on RXF 393 renal, 103%; in the experiment on SF-268 CNS, 95.8%; in the experiment on SF-295 CNS, 105%; in the experiment with SF-539 CNS, 98.8%; in the experiment with UACC-257 melanoma, 102%. In addition, in the experiment on M14 melanoma, the growth is 94.2%.
As to `Cc1cc(Nc2cccc(C(F)(F)F)c2)n2c(nc3ccccc32)c1C#N`, the growth was 25.1% with NCI-H23 lung; 40.1% with NCI-H226 lung; 36.9% with NCI-H322M lung; 53.6% in the experiment on HOP-62 NSCLC; 17% with NCI-H460 lung; 20.7% with NCI-H522 lung. In addition, the growth in the experiment with A549/ATCC NSCLC is 43.7%; with 786-0 renal, 58.9%; with COLO 205 colon, 36.9%; in the experiment with DU-145 prostate, 53.9%; in the experiment with K-562 leukemia, 22.1%; in the experiment with MALME-3M melanoma, 60.6%. For the same molecule, the growth is 54.2% in the experiment on MDA-MB-231 breast; 61.3% with RXF 393 renal; 51.3% in the experiment on SF-268 CNS; 53.9% in the experiment with SF-295 CNS; 40.9% with SF-539 CNS; 11.9% in the experiment on UACC-257 melanoma. For the same molecule, the growth with M14 melanoma was 54.4%.
In the case of `CN1CCN(C(=O)OCc2nc3c(N4CCOCC4)nc(-c4ccccc4)nc3n2C)CC1`, the growth with NCI-H23 lung is -77.1% (active); with NCI-H226 lung it was -66.7% (active); in the experiment with NCI-H322M lung it was 58.2%; with HOP-62 NSCLC, 4.63% (active); in the experiment with NCI-H460 lung it was -46.9% (active); with NCI-H522 lung, -35.3% (active). Further, the growth with A549/ATCC NSCLC was 6.44% (active); in the experiment with 786-0 renal, -83.3% (active); with COLO 205 colon, -53% (active); in the experiment with DU-145 prostate it was -83.5% (active); in the experiment with K-562 leukemia it was 2.72% (active); in the experiment with MALME-3M melanoma, -93.9% (active). Besides, the growth in the experiment on MDA-MB-231 breast is -86.2% (active); in the experiment on SF-268 CNS, -50.2% (active); in the experiment with SF-295 CNS, 47.9%; with SF-539 CNS, -99.6% (active); in the experiment on UACC-257 melanoma it was -49.5% (active); with M14 melanoma, -73.5% (active).
Turning to `CC(=O)N1N=C(c2cccc(Nc3ccncc3)c2)CC1c1ccc2c(c1)OCO2` (centres undefined), the growth with NCI-H23 lung is 87.4%; in the experiment with NCI-H226 lung, 94.6%; in the experiment with NCI-H322M lung, 105%; in the experiment on HOP-62 NSCLC, 89.4%; in the experiment on NCI-H460 lung it was 101%; in the experiment with NCI-H522 lung, 96.5%. Besides, the growth was 93.9% in the experiment on A549/ATCC NSCLC; -93.4% (active) in the experiment on 786-0 renal; 84.3% in the experiment with COLO 205 colon; 104% in the experiment with DU-145 prostate; 27.4% in the experiment with K-562 leukemia; 74.9% in the experiment on MALME-3M melanoma. Also, the growth with MDA-MB-231 breast is 86.9%; in the experiment on SF-268 CNS, 91.8%; with SF-295 CNS, 89.9%; in the experiment on SF-539 CNS it was 77.9%; with UACC-257 melanoma, 100%; with M14 melanoma, -69.4% (active).
For `CCOC(=O)N1CCc2c(sc3nc4nc[nH]n4c(=O)c23)C1`, the growth is 95% with NCI-H23 lung; 82.4% in the experiment on NCI-H226 lung; 109% in the experiment with NCI-H322M lung; 86.6% in the experiment with HOP-62 NSCLC; 109% in the experiment with NCI-H460 lung; 85.2% with NCI-H522 lung. Moreover, the growth is 100% in the experiment with A549/ATCC NSCLC; 99.6% with 786-0 renal; 102% with COLO 205 colon; 107% in the experiment on DU-145 prostate; 105% in the experiment on K-562 leukemia; 102% with MALME-3M melanoma. Moreover, the growth with MDA-MB-231 breast was 99.9%; with RXF 393 renal, 104%; in the experiment on SF-268 CNS it was 99.7%; in the experiment on SF-295 CNS, 103%; in the experiment with SF-539 CNS, 94.6%; in the experiment on UACC-257 melanoma, 109%. In the experiment on M14 melanoma, the growth was 98.4%.
As to `c1cnc2nc3c(cc2c1)oc1ccccc13`, the growth in the experiment on NCI-H23 lung was 95.9%; in the experiment with NCI-H226 lung, 93.2%; in the experiment on NCI-H322M lung it was 99.9%; in the experiment on HOP-62 NSCLC, 108%; with NCI-H460 lung, 95.2%; in the experiment with NCI-H522 lung it was 89.1%. In addition, the growth with A549/ATCC NSCLC is 87.3%; with 786-0 renal it was 89.4%; in the experiment on COLO 205 colon it was 109%; with DU-145 prostate, 103%; with K-562 leukemia, 92.4%; in the experiment on MALME-3M melanoma it was 109%. The growth in the experiment on MDA-MB-231 breast is 86.3%; in the experiment with SF-268 CNS it was 97.1%; in the experiment on SF-295 CNS, 96.7%; with SF-539 CNS it was 93.2%; in the experiment with UACC-257 melanoma, 116%; in the experiment on M14 melanoma it was 105%.
Turning to `COc1ccc(C(O)c2cc3c(N)c(C(=O)Nc4cccc(OC)c4)sc3nc2C)cc1` (centres undefined), the growth in the experiment with NCI-H23 lung is 30%; with NCI-H226 lung, 45.9%; with NCI-H322M lung, 38.8%; with HOP-62 NSCLC it was 26.5%; in the experiment on NCI-H460 lung, 1.65% (active); in the experiment on NCI-H522 lung, -27.4% (active). The growth in the experiment with A549/ATCC NSCLC was 9.44% (active); in the experiment with 786-0 renal it was 33.9%; in the experiment on COLO 205 colon it was -42.8% (active); with DU-145 prostate, 6.75% (active); in the experiment with K-562 leukemia, 7.83% (active); with MALME-3M melanoma, 52.3%. The growth in the experiment with MDA-MB-231 breast was 12.1%; in the experiment on SF-268 CNS, 27%; in the experiment on SF-295 CNS, 3.76% (active); in the experiment on SF-539 CNS, -12% (active); in the experiment with UACC-257 melanoma, 49.7%; in the experiment with M14 melanoma, 11.8%.
Regarding `CN(C)c1ccc(-c2c(C#N)c(N)n3nc(N)c(C#N)c3c2C#N)cc1`, the growth in the experiment on NCI-H23 lung is 96.9%; in the experiment on NCI-H226 lung it was 86%; in the experiment with NCI-H322M lung, 82%; in the experiment on HOP-62 NSCLC, 57.8%; with NCI-H460 lung, 70.1%; in the experiment with NCI-H522 lung, 82.7%. The growth with A549/ATCC NSCLC was 73.6%; in the experiment with 786-0 renal, 93.1%; in the experiment on COLO 205 colon, 75.4%; in the experiment with DU-145 prostate, 67.1%; in the experiment on K-562 leukemia, 109%; in the experiment with MALME-3M melanoma, 116%. Further, the growth in the experiment on MDA-MB-231 breast is 43.2%; in the experiment with RXF 393 renal, 65.5%; in the experiment on SF-268 CNS, 77%; in the experiment with SF-295 CNS it was 104%; with SF-539 CNS, 78.2%; in the experiment with UACC-257 melanoma, 113%. Moreover, the growth in the experiment with M14 melanoma was 69.1%.

Source of the values: PubChem BioAssay (NCI).
